Hits are enriched below; roughly 19% of the tested compounds scored in any of these assays.
S-ASM inh: human S-ASM enzyme inhibition. 0.006% of 340,000 active. P17405. placental ASM, HMU-PC fluorogenic substrate, 60 min. Potency, µM (top dose mostly 57.5 µM), for inactives: top-dose activity change, negative = inhibition, actives largely listed as inhibitors; note: potency is the fitted concentration of half-maximal effect
Target sequence (P17405 47-631 limits assumed): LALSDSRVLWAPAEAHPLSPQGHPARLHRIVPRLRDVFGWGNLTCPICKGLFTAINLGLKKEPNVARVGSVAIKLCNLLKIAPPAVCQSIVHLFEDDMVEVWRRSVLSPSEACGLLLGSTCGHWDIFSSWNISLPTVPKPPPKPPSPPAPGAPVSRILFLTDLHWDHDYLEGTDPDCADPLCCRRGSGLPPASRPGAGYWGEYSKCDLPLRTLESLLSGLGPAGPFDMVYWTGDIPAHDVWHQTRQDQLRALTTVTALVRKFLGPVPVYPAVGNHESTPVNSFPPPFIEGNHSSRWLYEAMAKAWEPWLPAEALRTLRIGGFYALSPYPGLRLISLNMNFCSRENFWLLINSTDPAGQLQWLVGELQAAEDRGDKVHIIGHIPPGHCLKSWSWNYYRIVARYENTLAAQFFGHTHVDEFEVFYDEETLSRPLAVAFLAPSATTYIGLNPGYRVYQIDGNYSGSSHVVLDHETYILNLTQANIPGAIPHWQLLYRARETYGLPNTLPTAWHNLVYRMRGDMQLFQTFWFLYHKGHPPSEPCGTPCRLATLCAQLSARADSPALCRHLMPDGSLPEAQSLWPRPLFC
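Steps: dispense placental human ASM, pin compound, wait 10 min at room temperature, add HMU-PC0 substrate at 9 uM final, incubate 60 min at 37 °C, add stop solution raising pH to 10, read fluorescence.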
TDP1 cell CPT: growth inhibition of DT40 Tdp1-/-;hTDP1 cells with camptothecin (screen for TDP1 inhibitors); Potency, µM (doses to about 46.2 µM), inactives show at the top dose activity change, negative = growth inhibition, hits mostly inhibitors; 12% of 420,000 active; chicken DT40 Tdp1-/-;hTDP1 cells + 20 nM CPT, ATP luminescence, 48 h; note: potency is the fitted concentration of half-maximal effect; % is set by controls: 0 for no effect and ±100 for the full control effect; nearly all actives have a fitted effect of over 55% in size
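Chicken DT40 Tdp1-/- cells complemented with human TDP1, 400 cells/well, exposed to compounds plus 20 nM camptothecin for at least 48 h at 37 C; viability read as ATP content by CellTiter-Glo luminescence.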
IL-1B inflam inh: inhibitors of inflammasome signaling (IL-1 beta secretion); THP-1 LPS/ATP IL-1B secretion, AlphaLISA, 16 h; stronger effect = lower value; activity change, % at 57.5 µM; 4.7% of 360,000 active; in the data active = activity change below about -50%; inconclusive = mostly about -30% to -49%; note: % is set by controls: 0 for no effect and ±100 for the full control effect
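Secreted IL-1B measured by AlphaLISA bead assay after 16 h compound exposure of THP-1 cells; compounds (final up to 57.5 uM) added 1 h before LPS (250 ng/mL) and ATP (1.25 mM) stimulation; lower signal means less secretion.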
TGFb inhibitor: TGF-b pathway inhibition | HepG2 CAGA-GFP TGF-b/SMAD3 reporter, GFP fluorescence, 18 h; TGF-beta stimulated, 500 pg/mL final | Potency, µM (highest dose often 46.1 µM), without a hit: at the highest dose activity, negative = inhibition, hits mostly inhibitors | 1.2% of 410,000 active; note: potency is the fitted concentration of half-maximal effect; % is set by controls: 0 for no effect and ±100 for the full control effect; nearly all actives have a fitted effect of over 65% in size
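Inhibition was scored as loss of TGF-beta-induced (500 pg/mL final, 18 hours, 37 degrees C) GFP in HEPG2 cells carrying a CAGA-GFP reporter, in DMEM with 1% FBS. Well GFP was summed per cell; Activity was normalised to unstimulated and stimulated DMSO wells, then concentration-response fitting.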
HepG2 viability: kills HepG2 cells in TGF-b inhibitor counter-screen; AID 588856; HepG2 CAGA-GFP viability, ATP luminescence, 18 h; 0.76% of 410,000 active; Potency, µM (top dose mostly 46.1 µM), for the others: at the highest dose activity change, negative = cytotoxicity, usual class: cytotoxic; note: potency is the fitted concentration of half-maximal effect
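HepG2 CAGA-GFP cells (1000/well, DMEM with 1% FBS) received compound, then TGF-beta at 500 pg/mL final, and were incubated 18 hours at 37 degrees C. Viability was read by CellTiter-Glo luminescence. Media-only wells were set as complete cell-killing and DMSO as no toxicity.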
TDP1 cell noCPT: qHTS for Inhibitors of human tyrosyl-DNA phosphodiesterase 1 (TDP1): qHTS in cells in absence of CPT | DT40 Tdp1-/- hTDP1 cells, no CPT, ATP luminescence, 48 h | Potency, µM (highest dose often 46.2 µM), for the others: at the top dose activity change, negative = growth inhibition, hits mostly inhibitors | 15% of 420,000 active; note: potency is the fitted concentration of half-maximal effect; % is set by controls: 0 for no effect and ±100 for the full control effect; nearly all actives have a fitted effect of over 55% in size
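Chicken DT40 Tdp1-/- cells complemented with human TDP1, screened without camptothecin (DMSO vehicle only), 400 cells/well. Compounds pin-transferred, cells incubated at 37 °C for at least 48 hr. Growth read as ATP-dependent luminescence (CellTiter-Glo, 30 min at RT).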
Starred values were filed as active, the others as inactive; i = inactive; ? = inconclusive; . = no result shown; [ ] = remark or other dose. Unless noted, calls come from the whole dose curve; as a rule, active = well fitted curve in the direction sought with a large enough effect; inconclusive = small, poorly fitted or top-dose-only effect, or another doubt; inactive = no such curve, though single readings can be large; an effect the other way counts as inactive or inconclusive.

SMILES	S-ASM inh	TDP1 cell CPT	IL-1B inflam inh	TGFb inhibitor	HepG2 viability	TDP1 cell noCPT
CN(C)CCOC(=O)c1ccc2[nH]c3c(c2c1)CSCC3	3%	-24%	-74*	?	2%	-17%
O=C(c1ccc(OC2CCN(Cc3ccc(C(F)(F)F)cc3)CC2)cc1)N1CCCCC1	-3%	?	4	6%	-6%	21µM*
COc1ccc(-c2cc(OC(=O)c3cccc(C)c3)c3c(C)oc(C)c3c(=O)c2)cc1	.	?	.	66%	-4%	?
CCN(CC)CCn1c(SCC(=O)NCCC2=CCCCC2)nc2c(sc3ccccc32)c1=O	-1%	?	-60*	1%	-12%	?
COc1ccc(NC(=O)C(CC(C)C)NC(=O)C2CCC(C)CC2)c(OC)c1 (stereo unspecified)	5%	15µM*	?	-7%	-17%	?
COC(=O)c1cn(-c2ccccc2)nc1-c1ccccc1	-7%	?	-29	16%	8%	-24%
O=C(c1ccco1)N1CCN(S(=O)(=O)c2ccc([N+](=O)[O-])cc2)CC1	5%	-25%	-6	-29%	-4%	?
Cc1ccc(S(=O)(=O)n2c(C)nc3ccccc32)cc1	1%	-6%	5	-9%	1%	-4%
Cc1ccc(C(=O)Nc2nc(-c3ccc4c(c3)OCCO4)cs2)o1	.	?	-22	0%	-24%	?
CC(C)Cc1ccc(C(C)C(=O)Nc2ccc(O)cc2)cc1 (stereo unspecified)	-8%	23µM*	3	?	-46%	13µM*
CCN(C(=O)CN1C(=O)NC(c2ccccc2)(c2ccc(C)c(C)c2)C1=O)C1CCCCC1 (stereo unspecified)	-5%	16µM*	0	?	-32%	?
CNC(=S)N/N=C/c1ccc(-c2cccc(C(=O)O)c2)o1	51%	9.2µM*	19	18%	11µM*	8.2µM*
CC(=O)Nc1ccc(NC(=O)C2Cc3c(-c4ccc5c(c4)OCO5)ccnc3O2)cc1 (stereo unspecified)	.	-7%	-2	15%	-11%	-6%
COc1ccc(S(=O)(=O)Oc2ccc3ccccc3c2)cc1	0%	16µM*	-13	1%	-15%	29µM*
Fc1cccc(CCN2CCNC[C@H]2Cc2cccc3ccccc23)c1	3%	?	-60*	16µM*	16µM*	?
O=C(CN1CCN(c2ccccn2)CC1)Nc1cc(C(F)(F)F)ccc1Cl	-1%	?	-13	0%	4%	18µM*
COc1ccc(Nc2ccc3c(c2)=NC2(CCCCC2)[N+]=3[O-])cc1	-13%	2.6µM*	-97*	3.2µM*	13µM*	2.6µM*
COc1ccccc1-c1cc(Nc2ccc(F)cc2)ncn1	.	?	.	.	.	23µM*
COc1ccc(N=Cc2nc(-c3ccccc3)oc2OC(=O)c2ccccc2)cc1	-1%	21µM*	0	-25%	-28%	23µM*
Cc1n[nH]c(C)c1CCN(C)C(=O)C1CCC(=O)N(CC2CCCCC2)C1 (stereo unspecified)	.	5%	10	1%	3%	-1%
CCCN(C(=O)CCc1nc(-c2ccc(C)cc2)no1)c1ccc(OCC)cc1	.	16µM*	.	?	-26%	?
O=C(NCc1ccccc1Cl)c1ccc2c(O)c(S(=O)(=O)c3ccccc3)c(=O)[nH]c2c1	.	18%	.	-22%	-9%	10%
CCSc1nnc2ccc(-c3ccc(OC)c(OC)c3)nn12	33%	?	-68*	12%	-15%	23µM*
Cn1c2ccccc2c(=O)c2cc(C#Cc3ccccn3)ccc21	i	-18%	12	18%	0%	?
O=C(Nc1cccc(C(=O)N2CCN(c3ccccc3)CC2)c1)c1nsc2ccccc12	.	?	.	-7%	-4%	?
SMILES	S-ASM inh	TDP1 cell CPT	IL-1B inflam inh	TGFb inhibitor	HepG2 viability	TDP1 cell noCPT
CC1CCCC(C)N1C(=O)COC(=O)CNC(=O)c1ccc(Cl)cc1Cl (stereo unspecified)	2%	3%	7	-12%	14%	-14%
CCOC(=O)N1CCC(NC(=O)C2CCN(S(=O)(=O)c3ccc4c(c3)oc(=O)n4C)CC2)CC1	3%	?	45	-18%	-30%	?
COC(=O)c1cc(OC)c(OC)cc1NCC(=O)Nc1ccc(C)cc1	196%	-23%	-52*	-4%	7%	-11%
CCN1CCN(C(c2cc3cccc(C)c3[nH]c2=O)c2nnnn2Cc2ccccc2)CC1 (stereo unspecified)	6%	-30%	-3	-13%	-42%	-21%
CCNc1ncc2nc(-c3ccccc3)c(=O)n(-c3ccc(OC)cc3)c2n1	.	7.3µM*	.	.	.	0.52µM*
CCOc1ccc(S(=O)(=O)n2ccc(C)n2)c2ccccc12	-8%	?	-53*	-24%	-5%	?
COc1ccc(-c2cccc3c2NC(=O)C3=O)cc1OC	12%	18µM*	38	-2%	9%	15µM*
CC(C)N(Cc1c(O)ccc2c(=O)c(-c3ccc(Cl)cc3)coc12)C(C)C	6%	2.1µM*	-4	-11%	-18%	8.2µM*
COc1ccc(Nc2nnc(-c3ccc(C)c(S(=O)(=O)N4CCOCC4)c3)c3ccccc23)cc1	.	15µM*	.	?	23%	7.3µM*
CC(C)OCCCNC(=O)CSc1c2c(nc3ccc(Cl)cc13)CCCC2	.	?	.	11µM*	-55%	23µM*
COc1ccc(-c2noc(C3CCCN(C(=O)c4cccc(C)c4)C3)n2)cc1 (stereo unspecified)	-3%	16µM*	?	?	-22%	16µM*
CCn1cc(C(=O)N(C)c2ccccc2F)c2cc(OC)c(OC)cc2c1=O	-1%	?	?	3%	-6%	-16%
O=C(c1cnn(-c2nccc(-c3ccco3)n2)c1C1CC1)N1CCCCC1c1cccnc1 (stereo unspecified)	.	14%[9.04 µM]	.	.	.	-8%
Cc1cc(C(C)(C)C)oc1C(=O)N(CC(=O)NC1CCCC1)Cc1ccccc1Cl	-5%	13µM*	?	?	-37%	13µM*
